{
  "source": "paper PMC5540273",
  "about": "(PLoS ONE, 2017);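 note: kd values determined as follow-up on hits from a single-replicate KINOMEscan panel screen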",
  "key": {"[1]": {"test_system": "DYRK2"}, "[2]": {"test_system": "EIF2AK1"}, "[3]": {"test_system": "EPHA1"}, "[4]": {"test_system": "EPHA2"}, "[5]": {"test_system": "EPHA4"}, "[6]": {"test_system": "EPHA6"}},
  "data": [
    {"smiles": "CC(C)(C)OC(=O)NC1CCCN(c2cc(-c3ccc4c(N)n[nH]c4c3)nc(N)n2)C1", "note": "(stereo not shown) [GSK2286096]", "values": [
      {"measurement": "Kd", "setting": "[1]", "result": 0.44, "unit": "µM"}
    ]},
    {"smiles": "FC(F)(F)c1ccc(-c2cc(-c3c[nH]nc3-c3ccccn3)ccn2)cc1", "note": "[GW599550]", "values": [
      {"measurement": "Kd", "setting": "[2]", "result": "> 10", "unit": "µM"}
    ]},
    {"smiles": "Clc1cccc(-c2nc(Nc3ccncc3)c3ccccc3n2)c1", "note": "[GW873004]", "values": [
      {"measurement": "Kd", "setting": "[3]", "result": "> 10", "unit": "µM"}
    ]},
    {"smiles": "CCC(CC)(CC)n1cnc2c(N)ncnc21", "note": "[SKF-97620]", "values": [
      {"measurement": "Kd", "setting": "[4]", "result": "> 10", "unit": "µM"}
    ]},
    {"smiles": "FC(F)(F)c1ccc(-c2nn3ncccc3c2-c2ccnc(Nc3cccc(C(F)(F)F)c3)n2)cc1", "note": "[GW828205]", "values": [
      {"measurement": "Kd", "setting": "[5]", "result": "> 10", "unit": "µM"}
    ]},
    {"smiles": "O=C(Nc1n[nH]c2nc(-c3ccco3)c(Br)cc12)c1ccc(CN2CCCC2)cc1.O=C(O)[C@H](O)[C@@H](O)C(=O)O", "note": "[SB-742352]", "values": [
      {"measurement": "Kd", "setting": "[5]", "result": "> 10", "unit": "µM"},
      {"measurement": "Kd", "setting": "[6]", "result": "> 10", "unit": "µM"}
    ]}
  ]
}
